{"source": "PubChem BioAssay (NCATS)", "key": {"[1]": {"target": "Lysosomal acid glucosylceramidase (Homo sapiens) (UniProt P04062)", "sequence (P04062 whole entry, looked up)": "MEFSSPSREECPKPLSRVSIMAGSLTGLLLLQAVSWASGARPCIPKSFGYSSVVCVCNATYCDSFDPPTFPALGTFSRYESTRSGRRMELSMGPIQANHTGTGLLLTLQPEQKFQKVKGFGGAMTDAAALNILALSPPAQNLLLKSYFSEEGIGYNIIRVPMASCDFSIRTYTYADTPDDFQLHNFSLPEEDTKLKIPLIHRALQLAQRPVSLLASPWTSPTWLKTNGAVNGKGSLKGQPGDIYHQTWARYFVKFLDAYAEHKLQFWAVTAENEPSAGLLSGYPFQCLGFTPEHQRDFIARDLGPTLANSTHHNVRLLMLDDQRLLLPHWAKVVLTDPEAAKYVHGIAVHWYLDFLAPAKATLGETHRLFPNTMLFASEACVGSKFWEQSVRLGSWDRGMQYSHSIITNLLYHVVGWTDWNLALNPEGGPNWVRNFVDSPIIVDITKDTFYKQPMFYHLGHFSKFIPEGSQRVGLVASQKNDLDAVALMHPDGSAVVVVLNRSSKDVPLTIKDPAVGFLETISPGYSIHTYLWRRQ", "test": "Glucocerebrosidase-p2 (AID 348; in the data active = potency below about 10 µM; note: potency is the fitted concentration of half-maximal effect)", "details": "purified GBA, blue fluorogenic substrate, 40 min", "in_short": "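Compounds titrated from 0.6 nM upwards against 0.2 nM enzyme in pH 5.9 citric acid/KH2PO4, taurocholate, tween-20; blue fluorogenic substrate 80 uM, 40 min room temperature, stopped and read Ex 365/Em 440 for AC50.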"}, "[2]": {"test": "AP1 Signaling Pathway (AID 357); note: % is set by controls: 0 for no effect and ±100 for the full control effect", "details": "ME-180 AP-1-bla reporter, EGF-induced, beta-lactamase ratio, 5 h; at 7.69 µM (top of the series) unless noted", "in_short": "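Titration-series screen for positive or negative modulators of EC50 EGF-induced signaling in ME-180 cells carrying an AP-1-driven beta-lactamase reporter. After 5 hours at 37 degrees Celsius, CCF4 460nm/530nm emission ratio gave %Activity; AC50 values derived.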"}, "[3]": {"target": "Cytochrome P450 1A2 (Homo sapiens) (UniProt P05177)", "sequence (P05177 whole entry, looked up)": "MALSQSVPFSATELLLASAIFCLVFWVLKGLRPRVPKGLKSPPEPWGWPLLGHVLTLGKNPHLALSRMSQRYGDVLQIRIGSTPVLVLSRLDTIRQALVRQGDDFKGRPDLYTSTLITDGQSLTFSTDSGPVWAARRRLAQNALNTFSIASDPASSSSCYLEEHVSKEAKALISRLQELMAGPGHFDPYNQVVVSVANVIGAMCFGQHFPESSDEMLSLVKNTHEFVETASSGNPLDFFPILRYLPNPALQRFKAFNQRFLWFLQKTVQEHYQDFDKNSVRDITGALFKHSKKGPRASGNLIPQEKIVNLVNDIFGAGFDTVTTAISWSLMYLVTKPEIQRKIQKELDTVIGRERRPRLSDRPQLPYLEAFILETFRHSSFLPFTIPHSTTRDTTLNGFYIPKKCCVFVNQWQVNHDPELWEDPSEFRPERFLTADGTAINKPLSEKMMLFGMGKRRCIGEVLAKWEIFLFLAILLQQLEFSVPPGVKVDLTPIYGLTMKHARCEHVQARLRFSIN", "test": "p450-cyp1a2 (AID 410; calls by dose curve; note: potency is the fitted concentration of half-maximal effect)", "in_short": "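Inhibition was calculated relative to 57 uM furafylline (full inhibition). The reaction used human CYP1A2 at 20nM with Luciferin-ME at its Km, 100uM, driven by an NADPH-regenerating system for 60 min at room temperature.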"}, "[4]": {"test": "NFAT Signaling Pathway (AID 444); note: % is set by controls: 0 for no effect and ±100 for the full control effect", "details": "Jurkat NFAT-bla M1, carbachol, beta-lactamase ratio, 5 h; at 7.69 µM (top of the series) unless noted", "in_short": "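Jurkat cells carrying an NFAT-driven β-lactamase reporter and co-transfected muscarinic M1 receptor were treated with compound plus carbachol (1 uM final, an EC50 level) for 5 h at 37 °C. CCF4 loading followed for 1 h at RT; 460/530 nm ratio gave %activity.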"}, "[5]": {"test": "Stat Signaling Pathway (AID 446);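 note: ME-180 cervical cancer cells given 40 pM IL-6 alongside compound; SIE-controlled beta-lactamase reporter measured as 460/530 nm FRET emission ratio; % is set by controls: 0 for no effect and ±100 for the full control effect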", "details": "ME-180 SIE beta-lactamase reporter, IL-6 stimulated, 5 h; at 7.69 µM (top of the series) unless noted", "in_short": "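Screening format detects activators and inhibitors alike: ME-180 SIE-bla cells stimulated at 40 pM IL-6 for 5 hrs with compound, then dual-emission beta-lactamase read at 405 nm excitation.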"}, "[6]": {"target": "Glucocorticoid receptor (Homo sapiens) (UniProt P04150)", "sequence (P04150 whole entry, looked up, the tested form may be a part)": "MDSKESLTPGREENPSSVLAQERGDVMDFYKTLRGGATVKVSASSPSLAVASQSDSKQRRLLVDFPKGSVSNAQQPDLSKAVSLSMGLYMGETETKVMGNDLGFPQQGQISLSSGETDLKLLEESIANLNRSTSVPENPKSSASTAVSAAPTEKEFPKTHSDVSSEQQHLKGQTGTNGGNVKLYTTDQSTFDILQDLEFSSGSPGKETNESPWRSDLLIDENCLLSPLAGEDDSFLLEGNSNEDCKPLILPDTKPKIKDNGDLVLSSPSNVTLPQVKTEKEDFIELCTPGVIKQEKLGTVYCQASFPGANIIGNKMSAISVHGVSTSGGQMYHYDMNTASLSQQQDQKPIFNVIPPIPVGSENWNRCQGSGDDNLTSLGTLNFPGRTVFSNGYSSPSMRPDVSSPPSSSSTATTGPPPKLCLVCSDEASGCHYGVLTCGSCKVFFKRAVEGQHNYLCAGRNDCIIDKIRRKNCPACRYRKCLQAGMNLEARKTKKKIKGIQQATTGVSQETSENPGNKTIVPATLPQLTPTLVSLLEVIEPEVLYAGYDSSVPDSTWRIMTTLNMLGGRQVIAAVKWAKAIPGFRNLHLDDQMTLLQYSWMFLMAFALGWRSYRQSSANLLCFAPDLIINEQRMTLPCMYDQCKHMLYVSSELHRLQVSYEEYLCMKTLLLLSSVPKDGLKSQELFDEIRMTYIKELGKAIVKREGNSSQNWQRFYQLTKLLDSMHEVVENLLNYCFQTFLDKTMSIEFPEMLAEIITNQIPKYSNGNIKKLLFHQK", "test": "GR-GFP Redistribution (AID 450;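 active = compounds whose dose series gives a full or clear partial fitted curve of increased nuclear translocation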; note: potency is the fitted concentration of half-maximal effect)", "details": "U2OS GR-GFP nuclear translocation, laser cytometry, 2 h"}, "[7]": {"target": "Glucocorticoid receptor (Homo sapiens) (UniProt P04150)", "test": "GR-EFC Redistribution (AID 451; calls by dose curve; note: potency is the fitted concentration of half-maximal effect)", "details": "CHO-K1 GR-EFC translocation, beta-gal luminescence, 2 h", "in_short": "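CHO-K1 cells stably expressing nuclear-localized β-gal enzyme acceptor and GR fused C-terminally to the enzyme donor fragment; ligand-driven nuclear translocation restores β-gal by complementation. Compounds titrated up to 46 uM final, 2 h at 37 °C; luminescence read.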"}, "[8]": {"target": "Mitogen-activated protein kinase 10 (Mus musculus) (UniProt Q61831)", "test": "JNK3 AlphaScreen Assay (AID 530); note: % is set by controls: 0 for no effect and ±100 for the full control effect", "in_short": "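JNK3 came from HepG2 lysates pre-activated with IL-1beta and TNF-alpha and phosphorylated biotinylated GST-cJun (1-79) at 10 uM ATP, pH 7.6, room temperature. Compounds were titrated. AlphaScreen signal used anti-phospho-cJun (Ser73) antibody.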"}, "[9]": {"target": "Fructose-bisphosphate aldolase A (Oryctolagus cuniculus) (UniProt P00883)", "sequence (P00883 whole entry, looked up)": "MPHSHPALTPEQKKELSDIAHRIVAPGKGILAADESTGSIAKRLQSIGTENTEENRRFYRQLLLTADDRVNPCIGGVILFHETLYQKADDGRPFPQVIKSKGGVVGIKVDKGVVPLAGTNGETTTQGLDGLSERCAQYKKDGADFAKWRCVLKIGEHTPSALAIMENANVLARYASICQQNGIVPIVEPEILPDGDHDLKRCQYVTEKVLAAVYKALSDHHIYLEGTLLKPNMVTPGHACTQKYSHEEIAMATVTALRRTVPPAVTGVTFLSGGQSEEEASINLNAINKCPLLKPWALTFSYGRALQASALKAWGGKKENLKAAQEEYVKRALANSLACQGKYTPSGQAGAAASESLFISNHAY", "test": "qHTS Assay for Inhibitors of Fructose-1,6-bisphosphate Aldolase from Giardia Lamblia: Rabbit FBPA Selectivity (AID 2794; active = well fitted inhibition curve with a large enough effect; note: % is set by controls: 0 for no effect and ±100 for the full control effect; nearly all actives have a fitted effect of over 60% in size)", "in_short": "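Selectivity was assessed on rabbit Class I enzyme by qHTS. Product formation was detected by AmpLite Red fluorescence (525/598 nm) after a 20 min RT reaction started with substrate, following 10 min compound preincubation at up to 57.5 uM final.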"}, "[10]": {"test": "qHTS Assay for Inhibitors of Fructose-1,6-bisphosphate Aldolase from Giardia Lamblia: Coupling assay counterscreen confirmation (AID 2795; active = well fitted inhibition curve with a large enough effect; note: % is set by controls: 0 for no effect and ±100 for the full control effect; nearly all actives have a fitted effect of over 55% in size)", "in_short": "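Compounds at up to 57.5 uM final tested against the coupling enzymes and resorufin-type fluorescent detection only, aldolase omitted. Ex 525 nm/em 598 nm read after 10 min enzyme-compound and 20 min substrate incubations, room temperature.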"}}, "note": "Values without a mark were called inactive. Records with an inconclusive call do not appear. The list shows a part of the results. The source made the active and inactive calls. Unless noted, calls come from the whole dose curve; as a rule, active = well fitted curve in either direction with a large enough effect (not every such curve was filed as active); inconclusive = small, poorly fitted or top-dose-only effect, or another doubt; inactive = flat fitted curve, though single readings scatter.", "data": [{"smiles": "COc1cccc(Cn2c(=O)c(C)nc3cnc(Oc4cccc(Cl)c4)nc32)c1", "values": [{"measurement": "Potency", "setting": "[1]", "value": "> 11.4", "unit": "µM"}, {"measurement": "activity change, negative = inhibition", "setting": "[2]", "value": -22.3, "unit": "%"}, {"measurement": "Potency", "setting": "[3]", "value": "25.1 µM (active)"}, {"measurement": "activity change, negative = inhibition", "setting": "[4]", "value": -7.01, "unit": "%"}, {"measurement": "activity, negative = inhibition", "setting": "[5]", "value": -2.38, "unit": "%"}, {"measurement": "Potency", "setting": "[6]", "value": "> 9.22", "unit": "µM"}, {"measurement": "Potency", "setting": "[7]", "value": "> 46", "unit": "µM"}, {"measurement": "Potency", "setting": "[8]", "value": "inactive"}]}, {"smiles": "Cc1nc2ccc(NC(=S)N3CCC(C)CC3)cc2nc1C", "values": [{"measurement": "outcome", "setting": "[9]", "value": "inactive"}]}, {"smiles": "Clc1cccc(CN2COc3c(cc(Cl)c4cccnc34)C2)c1", "values": [{"measurement": "outcome", "setting": "[9]", "value": "inactive"}, {"measurement": "outcome", "setting": "[10]", "value": "inactive"}]}, {"smiles": "c1ccc2sc(SCCSc3nc4ccccc4s3)nc2c1", "values": [{"measurement": "Potency", "setting": "[1]", "value": "> 11.4", "unit": "µM"}, {"measurement": "activity change, negative = inhibition", "setting": "[2]", "value": 8.08, "unit": "%"}, {"measurement": "Potency", "setting": "[3]", "value": "0.794 µM (active)"}, {"measurement": "activity change, negative = inhibition", "setting": "[4]", "value": -22.4, "unit": "%"}, {"measurement": "activity, negative = inhibition", "setting": "[5]", "value": 2.32, "unit": "%"}, {"measurement": "Potency", "setting": "[6]", "value": "> 46", "unit": "µM"}, {"measurement": "Potency", "setting": "[7]", "value": "> 9.22", "unit": "µM"}, {"measurement": "Potency", "setting": "[8]", "value": "inactive"}]}]}
